# In the supplement of paper PMC6555819:
# Test system: RARb homodimer (NR concentration 270 nM)
# Experiment: PBM binding z-score (relative to random genomic background probes); higher = stronger binding; sequences stand for … in GC…GCGATTGACAGCGTAGAATGAAGG
# Summary of the method: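 Binding z-scores take random background probes as their reference. They come from custom Agilent 4×180K protein-binding microarrays incubated 1 h with ligand-free nuclear receptor dimers, with antibodies against each partner (one per run) detecting binding. Scanned fluorescence was regression-normalized.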
row,Sequence,PBM binding z-score
1,CAAACTAGGTCAGAACAGGACAGTGAAGGATGAT,2.11
2,TCTAGTAGATCAACAGGAGGTTAAGAAAGATCGA,0.413
3,TCATATAGATAAAAGGTGAAAGTCGGTGTGGTAA,1.53
4,TCTCGGTGGACACGAAAGGTCAGAGCTCGACATC,4.36
5,CCTAGCAGGCCAGGGTCTCTCAAGCATTTCGCTT,-0.597
6,TTACCAAGGTGAGCTGAGGTCGTTGAACCAACTC,1.77
7,ATCGAAAGGTCGAGGTGATTATAGAGAAAGGGAA,2.72
8,CGTCCAAGGTCAAAGGTCGGTGAAGAGATGACGG,4.52
9,AGAATGATGTTATACGTAGATCAGGGAAGAAAGT,-0.0497
10,ATTCCAAGGTGATCGTGAGGTCGTTGATACTAAC,1.59
11,TCTAGCAGGCCACAGGGTCACTCAAGAGGTACGG,3.28
12,TGTCAAAGTTCAAAGGAAACGTAAGTATCCACAC,3.37
13,GGAACGATGGCATTCGAGTTGATAGCATGGCGAT,-1.05
14,CTCGAAAGGTCGTGCTCAGGTGAGTATTCCAAAC,3.11
15,TCTCGGAGGACACGAAGGTCAGAGGTTTCCAGAG,4.01
16,ATATGTAGCTTATCGGGTCATTCAGTTTGCGCAT,2.24
17,CCGACTGGGGCACAAAGGTTACCATACCATCCGG,2.64
18,GGAACGAGGGGAAAGTTGATAGCATCTGTCGACG,0.0344
19,CGAACTAGGTGATCCAGGACAGTGAATACATTGA,0.12
20,TCATATAGGTAAACGGTGAAAGTCGGTGTGGTAA,0.301
21,CCGACTGGGGCAGAAAGGTTGCCATACCATCCGG,0.631
22,ATAGGTAGGTTAGCTGGGGTCATTCAGACTAGGC,4.09
